Compound activity as filed in PubChem BioAssay.
CtBP-E1A blk – qHTS Assay for Inhibitors of the CtBP/E1A Interaction; activity change, % (no concentration beside the values); CtBP / adenovirus E1A interaction (AlphaScreen); 0.49% of 340,000 active; AlphaScreen GST-E1A/His-CtBP binding, 1536-well; stronger effect = lower value; in the data active = activity change below about -65%; inconclusive = mostly about -30% to -63%; note: % is set by controls: 0 for no effect and ±100 for the full control effect
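In 5 uL wells, 23 nL compound meets equimolar GST-E1A and His-CtBP (5X stock 125 nM each) for 2 h, 37 °C. Beads (5X, 50 ug/mL) then 1 h, 37 °C, dark.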
HP1b chromo inh – HTS for Inhibitors of HP1-beta Chromodomain Interactions with Methylated Histone Tails; Chromobox protein homolog 1 (Homo sapiens), P83916; AlphaScreen HP1-beta / biotin-H3K9me3 peptide binding; Potency, µM (doses to about 114 µM), for inactives: at the top dose activity change, negative = inhibition, hits mostly inhibitors; 0.56% of 390,000 active; AID 540317, 2011; note: potency is the fitted concentration of half-maximal effect; nearly all actives have a fitted effect of over 70% in size
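HP1-beta protein (50 nM final) preincubated 30 min at room temperature with biotinylated H3(1-18)K9me3 peptide (50 nM) in PBS pH 7.4, 0.01% Tween-20, then compound added for 30 min. AlphaScreen streptavidin donor/nickel chelate acceptor beads (10 ug/mL final), 30 min dark, luminescence read.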
G9a inh – qHTS Assay for Inhibitors of Histone Lysine Methyltransferase G9a; G9a H3K9 monomethylation, AlphaScreen, 2 h; Histone-lysine N-methyltransferase EHMT2 (Homo sapiens), Q96KQ7; 8.8% of 350,000 active; Potency, µM (doses to about 102 µM), inactives show at the top dose activity, negative = inhibition, actives largely listed as inhibitors; note: potency is the fitted concentration of half-maximal effect; % is set by controls: 0 for no effect and ±100 for the full control effect; nearly all actives have a fitted effect of over 75% in size
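AlphaScreen read-out: biotin-H3K9 peptide (500 nM) methylation by 20 nM enzyme with 20 uM SAM, 2 h at room temperature after 15 min compound preincubation; anti-monomethyl H3K9 antibody plus donor/acceptor beads, 10 min dark.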
JMJD2A Tudor inh – qHTS Assay for Inhibitors of JMJD2A-Tudor Domain | Potency, µM (highest dose often 114 µM), for the others: top-dose activity change, negative = inhibition, usual class: inhibitors | AlphaScreen JMJD2A-Tudor / H3K4me3 peptide binding | Lysine-specific demethylase 4A (Homo sapiens), O75164 | 4.4% of 390,000 active; note: potency is the fitted concentration of half-maximal effect; % is set by controls: 0 for no effect and ±100 for the full control effect; nearly all actives have a fitted effect of over 50% in size
Six1-Eya2 inh – qHTS Assay for Inhibitors of the Six1/Eya2 Interaction; AlphaScreen GST-Six1/His-Eya2 binding, biochemical; stronger effect = lower value; AID 651725, 2012; activity change, % (test concentration not listed); 0.56% of 360,000 active; Homeobox protein SIX1 (Homo sapiens) + Protein phosphatase EYA2 (Homo sapiens), …; in the data active = activity change below about -65%; inconclusive = mostly about -30% to -63%; note: % is set by controls: 0 for no effect and ±100 for the full control effect
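GST-Six1 + His-Eya2 (5X stock: 250/500 nM); Tris pH 8.0, 300 mM NaCl, 0.05% BSA, 0.02% Tween 20; GSH donor/Ni acceptor beads; 1 h 37 °C dark; AlphaScreen readout.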
BAZ2B inh – qHTS Assay for Inhibitors of BAZ2B; Bromodomain adjacent to zinc finger domain protein 2B (Homo sapiens), Q9UIF8; AlphaScreen BAZ2B-H3K14Ac peptide displacement; Potency, µM (highest dose often 114 µM), without a hit: top-dose activity change, negative = inhibition, most hits filed as inhibitors; 4.4% of 360,000 active; AID 504333, 2011; note: potency is the fitted concentration of half-maximal effect; % is set by controls: 0 for no effect and ±100 for the full control effect; nearly all actives have a fitted effect of over 60% in size
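In this displacement format the biotinylated H3(5-23) peptide acetylated at Lys14 serves as ligand at 50 nM, with BAZ2B at 50 nM in PBS pH 7.4 containing 0.01% Tween-20. Donor and acceptor beads are 10 ug/mL final.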
Starred values were filed as active, the others as inactive; u = inconclusive; x = no result shown; ! = not confirmed by another sample; [ ] = remark or other dose. A selection: hits, their analogues and other compounds. The true share with any hit is near 10%. Unless noted, calls come from the whole dose curve; as a rule, active = well fitted inhibition curve with a large enough effect; inconclusive = small, poorly fitted or top-dose-only effect; inactive = no such curve, though single readings can be large or run the other way.

SMILES	CtBP-E1A blk	HP1b chromo inh	G9a inh	JMJD2A Tudor inh	Six1-Eya2 inh	BAZ2B inh
CN(C)c1cccc2c1c(NC(=O)Nc1ccccc1)nn2C	x	10.0%	35.5µM*	u	-21.3	-33.2%
CN(C)C(CNC(=O)c1cnc(Cl)c(Cl)c1)c1ccccc1 (configuration not stated)	x	u	u	20µM*	-6.4	56.2µM*
NC(=O)COC(=O)c1cc(-c2ccco2)nc2ccccc12	-13.5	6.0%	15.8µM*	-19.0%	-12.1	-24.0%
Cc1nnc(C)c2c(C)n(-c3cccc4cccnc34)c(C)c12	x	x	70.8µM*	x	x	u
COc1ccc(N2CCN(c3nc4c(c(=O)[nH]c(=O)n4C)n3Cc3cccc(C)c3)CC2)cc1	5.1	u	10µM*	u	-4.6	-34.4%
O=C1CCN(C(=O)c2ccc(Cl)cc2)N1	9.0	8.5%	12.6µM*	89.1µM*	5.2	56.2µM*
CCCn1c(SCC(=O)Nc2cc(S(=O)(=O)N3CCOCC3)ccc2OC)n[nH]c1=O	-0.5	-6.5%	3.16µM*	-5.5%	1.0	-23.6%
Cc1nn(CCCC(=O)Nc2cccc(F)c2)c(=O)c2c1sc1ccccc12	x	7.3%	u	-32.1%	x	-18.2%
CCCC1=NN2C(=N)/C(=C\c3cc(C)n(Cc4ccccc4)c3C)C(=O)N=C2S1	x	50.3%	4.7%	-23.6%	0.7	-1.9%
CCCCOC(=O)c1ccc(NC(=O)c2nn(C)cc2Br)cc1	3.4	102.7%	9.7%[59 µM]	6.1%[57.1 µM]	5.1	8.0%
CC(C)n1c(SCC(=O)Nc2ccc(F)cc2)nc2c(oc3ccccc32)c1=O	x	36.3%	6.4%[59 µM]	-1.1%	x	1.5%
Cc1ccc(C)n1-c1cc(S(=O)(=O)N2CCOCC2)ccc1N1CCCC1	3.4	-3.0%	u	79.4µM*	-2.3	-8.0%
COC(=O)c1ccc(Cc2ccc(C(=O)OC)o2)o1	9.4	26.8%	u	-1.2%	-3.7	7.8%
Cc1nn(S(=O)(=O)c2ccc(F)cc2)c(C)c1S(=O)(=O)N1CCCCCC1	x	11.5%[57 µM]	1.4%[59 µM]	-10.5%	x	0.0%
COc1ccc(CC(=O)NCc2nnc(SCCOc3ccccc3)n2C)cc1	-8.4	21.2%	-3.1%[12.7 µM]	-16.2%	-15.9	-4.1%
CC1OC1c1ccc(-c2ccc(C3OC3C)cc2)cc1 (configuration not stated)	-86.5*	-26.5%	x	-9.0%	-14.6	x
CNCc1cc(C)n(-c2cc(S(=O)(=O)N3CCOCC3)ccc2N2CCCC2)c1C	-9.1	x	x	x	-27.1	x
Cc1cc(/C=C(\C#N)C(=O)O)c(C)n1-c1ccc(Br)cc1	0.0	-18.7%	70.8µM*	-14.0%[11.4 µM]	-1.6	u
Cc1ccc(Cl)cc1NC(=O)Cn1c(=O)oc2cc(S(=O)(=O)N3CCCC3)ccc21	x	9.0%	6.1%[59 µM]	-18.1%	x	-0.2%
COc1cccc(Cn2c(=O)n(CC3CCC(C(=O)N4CCCCC4)CC3)c(=O)c3sccc32)c1 (configuration not stated)	x	19.4%	4.1%[59 µM]	-31.7%	x	-24.0%
O=C1CCc2cc(S(=O)(=O)Nc3cc(F)cc(Cl)c3)c(F)cc2N1	x	x	x	-17.7%	x	x
COC(=O)[C@@H](N)CS	-23.4	-25.4%	8.91µM*	u	-20.0	-31.2%
CCN(CC)CCCNC(=O)c1ccc(OCC(=O)Nc2ccccc2C(F)(F)F)c(OC)c1	7.2	27.7%	59.7%	-8.4%	1.8	-5.0%
Cc1ccccc1C1CC(=O)Nc2ccc3ccccc3c21 (configuration not stated)	x	37.7%	-3.9%[59 µM]	-0.3%	x	-0.4%
Cc1ccc(S(=O)(=O)N(C(=O)c2ccncc2)c2ccc(OC(=O)c3ccncc3)c3ccccc23)c(C)c1	-1.8	u	1.58µM*	u	-10.6	u
SMILES	CtBP-E1A blk	HP1b chromo inh	G9a inh	JMJD2A Tudor inh	Six1-Eya2 inh	BAZ2B inh
COC(=O)c1ccc(NC(=S)NNC(=O)CC(C)C)cc1	8.2	-12.2%	10µM*	-22.6%	3.0	-0.9%
CCOC(=O)Cc1csc(NC(=O)c2sc3nc4cc(C)ccc4cc3c2N)n1	7.5	3.2%	70.8µM*	39.8µM*	13.2	13.0%
Cc1ccc(CNC(=O)c2nc(-c3ccc(Cl)cc3)n3c2CCCCC3)cc1	x	u	8.91µM*	22.4µM*	x	10µM*
C[N+]1(CC#CC(O)(c2ccccc2)c2ccccc2)CCCC1	2.0	4.6%	8.91µM*	u	4.7	-31.7%
COc1ccccc1CN1CCC2(CC1)CCN(C(C)=O)CC2	x	x	9.9%[12.7 µM]	x	x	x
Cc1ccc(S(=O)(=O)Nc2nc(C)c(C(=O)Nc3ccccc3)s2)cc1	x	28.7%	u	-8.1%	-11.9	-26.8%
CCOc1ccccc1N=NC1C(=O)N(C(N)=S)N=C1C (configuration not stated)	2.2	-3.3%	50.1µM*	-4.0%	-0.1	7.4%
O=S(=O)(N/N=C/c1ccc(N2CCOCC2)cc1)c1ccccc1	0.0	4.1%	44.7µM*	-21.5%	1.3	5.5%
CCCCNc1c(-c2cc3ccccc3o2)nc2nc(C)cc(C)n12	-9.6	x	x	x	8.7	x
O=C(CCC(=O)N/N=C/c1ccc(Br)s1)NCc1ccccc1	-19.4	31.7%	5.7%[59 µM]	1.4%	0.8	5.4%
CCOc1cc2sc(N3CCC(C(=O)Nc4ccc(C(C)C)cc4)CC3)nc2cc1Br	x	2.2%	-30.9%[59 µM]	-29.5%	x	u
Cc1cccc(Nc2nnc(SC/C(O)=C(\C#N)c3nc4ccccc4[nH]3)s2)c1C	-9.2	-3.6%	u	-35.6%	-10.0	-3.8%
CC1CCCN(CCCOc2ccc(Br)cc2Cl)C1 (configuration not stated)	0.0	u	20µM*	1.12µM*	-13.4	u
COc1ccc(-c2nc(CN3CCN(C(=O)c4ccco4)CC3)c(C)o2)cc1OC	x	19.4%	56.2µM*	-18.7%	-1.5	13.7%[57.1 µM]
Cc1ccc(C)c(S(=O)(=O)c2nnn3c2nc(N2CCCC2)c2sccc23)c1	x	29.0%	4.2%[59 µM]	-6.6%	x	-14.5%
O=S(=O)(c1ccc(NC(=S)N2CCN(c3ccc(O)cc3)CC2)cc1)N1CCOCC1	-4.3	-29.8%	20µM*	u	-4.7	x
CC(C)OC(=O)c1ccccc1C(=O)c1ccc(N)c([N+](=O)[O-])c1	-1.9	0.5%	12.6µM*	-29.9%	-5.3	-26.2%
Cc1ccc(-c2nc3scc(CCNS(=O)(=O)c4ccc(C)c(C)c4)n3n2)cc1	x	29.7%	1.6%[59 µM]	-17.9%	x	-0.7%
